Data published in PubChem BioAssay (NCI).
Compounds without any hit were thinned out: in the full panel of roughly 79,000, 15% have a hit. Calls of active or inactive are those of the source. Rule as the data show it: active = growth inhibition above about 70%; inactive = the rest.

What was measured:
[1] = NCI Yeast Anticancer Drug Screen. Data for the rad52 strain (AID 147);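 also: 0% = growth of vehicle-treated control cultures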; details: S. cerevisiae rad52 mutant growth inhibition, active compounds read high
Method in brief: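 Measured: yeast growth inhibition. System: strain with a defined DNA damage repair alteration. Reference: vehicle-treated control cultures.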

[2] = NCI Yeast Anticancer Drug Screen. Data for the wt1 strain (AID 149);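 also: 0% = growth of vehicle-treated wt1 cultures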; details: S. cerevisiae wt1 strain (SPY 50644) growth inhibition, active compounds read high
Method in brief: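 Vehicle-normalised growth inhibition; strain wt1; compound exposure.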

[3] = NCI Yeast Anticancer Drug Screen. Data for the rad50EPP+ strain (AID 151);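 also: 0% = growth of vehicle-treated control cultures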; details: S. cerevisiae rad50 mutant strain, active compounds read high
Method in brief: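 One strain with a rad50 alteration (rad50EPP+) was compound-treated, its growth then compared to that of vehicle controls.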

[4] = NCI Yeast Anticancer Drug Screen. Data for the mgt1 strain (AID 153); details: S. cerevisiae mgt1 mutant growth inhibition, active compounds read high
Method in brief: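 After exposure of the mgt1 yeast mutant to compound, growth was measured and reported as inhibition compared with vehicle controls.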

[5] = NCI Yeast Anticancer Drug Screen. Data for the rad50 strain (AID 155);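 also: 0% = growth of vehicle-only cultures of the same strain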; details: S. cerevisiae rad50 strain growth inhibition, active compounds read high
Method in brief: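 A DNA repair-deficient yeast mutant serves as the test organism; compound-induced growth inhibition is calculated against vehicle-treated cells.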

[6] = NCI Yeast Anticancer Drug Screen. Data for the mec2-1 strain (AID 157); details: S. cerevisiae mec2-1 strain, active compounds read high
Method in brief: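 Test agents were screened against the mec2-1 yeast strain, with defined DNA repair or cell cycle alteration. Growth was scored as inhibition against vehicle-only controls.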

[7] = NCI Yeast Anticancer Drug Screen. Data for the rad14 strain (AID 159);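 also: 0% = growth of vehicle-treated control cultures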; details: S. cerevisiae rad14 strain growth inhibition, active compounds read high
Method in brief: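 Vehicle-treated cultures served as the baseline for growth inhibition of a DNA repair-mutant yeast strain exposed to each compound.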

[8] = NCI Yeast Anticancer Drug Screen. Data for the sgs1 mgt1 strain (AID 161);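 also: 0% = growth of cultures given vehicle only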; details: S. cerevisiae sgs1 mgt1 strain, active compounds read high
Method in brief: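 Mutant yeast exposed to compound; growth scored against vehicle-only wells.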

[9] = NCI Yeast Anticancer Drug Screen. Data for the CLN2oe strain (AID 163);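 also: 0% = growth of vehicle-only control cultures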; details: S. cerevisiae CLN2oe strain, active compounds read high
Method in brief: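 Here, growth inhibition in a cell-cycle-altered yeast strain after compound exposure was quantified against vehicle control growth.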

[10] = NCI Yeast Anticancer Drug Screen. Data for the cln2 rad14 strain (AID 165);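 also: 0% = growth equal to vehicle treated cultures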; details: S. cerevisiae cln2 rad14 strain, active compounds read high
Method in brief: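 Growth of compound-exposed yeast (cln2 rad14 genotype) measured and expressed as inhibition relative to vehicle.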

[11] = NCI Yeast Anticancer Drug Screen. Data for the bub3 strain (AID 167); details: S. cerevisiae bub3 mutant strain, active compounds read high
Method in brief: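 Inhibition values come from growth of compound-treated mutant yeast normalised to vehicle-treated controls.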

[12] = NCI Yeast Anticancer Drug Screen. Data for the wt2 strain (AID 169);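 also: 0% = growth of vehicle-treated yeast cultures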; details: S. cerevisiae wt2 strain growth inhibition, active compounds read high
Method in brief: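 Genetically defined yeast strains from a DNA-repair/cell-cycle panel were used. Compound-exposed yeast growth was measured, and the inhibition was calculated relative to vehicle treatment.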

[13] = NCI Yeast Anticancer Drug Screen. Data for the mlh1 strain (AID 171);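 also: 0% = growth of vehicle-treated control cultures of the same strain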; details: S. cerevisiae mlh1 strain growth inhibition, active compounds read high
Method in brief: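 Here the genetically defined yeast mutant is grown with each compound, and the extent to which its growth falls below that of vehicle-exposed cells is reported.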

[14] = NCI Yeast Anticancer Drug Screen. Data for the sgs1 strain (AID 173);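 also: 0% = growth of vehicle-only control cultures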; details: S. cerevisiae sgs1 mutant, active compounds read high
Method in brief: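 Relative growth inhibition, referenced to vehicle, was determined in a yeast strain with a defined alteration affecting DNA damage repair or cell cycle control after compound exposure.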

[15] = NCI Yeast Anticancer Drug Screen. Data for the mlh1 rad18 strain (AID 175); details: S. cerevisiae mlh1 rad18 strain growth inhibition, active compounds read high
Method in brief: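 In this whole-cell yeast screen, a strain with altered DNA damage repair is challenged with compound, and its growth is measured against matched vehicle-treated controls.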

[16] = NCI Yeast Anticancer Drug Screen. Data for the rad18 strain (AID 177); details: S. cerevisiae rad18 mutant growth inhibition, active compounds read high
Method in brief: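 Screen uses a yeast strain with a defined lesion in DNA damage repair; compound effect is read as loss of growth compared to untreated vehicle cultures.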

[17] = at 5.0 µM (retest, dose inferred, filed as 0.5)
[18] = at 50.0 µM (retest, dose inferred, filed as 5.0)

Measured: growth inhibition

CCCCCCCN(CCCCCCC)CC(=O)c1ccc2cc(Cl)c3ccccc3c2c1
active: [1]; at 11.0 µM 98% | [1]; at 33.0 µM 96% | [1]; at 100.0 µM 92% | [2]; at 11.0 µM 97% | [2]; at 33.0 µM 97% | [2]; at 100.0 µM 92% | [3]; at 100.0 µM 94% | [4]; at 11.0 µM 98% | [4]; at 33.0 µM 98% | [4]; at 100.0 µM 95% | [5]; at 11.0 µM 98% | [5]; at 33.0 µM 97% | [5]; [18] 93% | [5]; at 50.0 µM 99.3% | [5]; at 100.0 µM 92% | [6]; at 11.0 µM 78% | [6]; at 33.0 µM 98% | [6]; [18] 96% | [6]; at 50.0 µM 99.4% | [6]; at 100.0 µM 96% | [7]; at 11.0 µM 98% | [7]; at 33.0 µM 97% | [7]; at 100.0 µM 95% | [8]; [18] 96% | [8]; at 50.0 µM 99.2% | [9]; at 11.0 µM 98% | [9]; at 33.0 µM 97% | [9]; at 100.0 µM 92% | [10]; [18] 93% | [10]; at 50.0 µM 98.5% | [11]; at 11.0 µM 98% | [11]; at 33.0 µM 97% | [11]; [18] 95% | [11]; at 50.0 µM 98.2% | [11]; at 100.0 µM 94% | [12]; at 11.0 µM 98% | [12]; at 33.0 µM 97% | [12]; at 100.0 µM 95% | [13]; at 11.0 µM 98% | [13]; at 33.0 µM 97% | [13]; at 100.0 µM 93% | [14]; at 11.0 µM 98% | [14]; at 33.0 µM 97% | [14]; at 100.0 µM 93% | [15]; [18] 94% | [15]; at 50.0 µM 99.5% | [16]; at 11.0 µM 98% | [16]; at 33.0 µM 97% | [16]; at 100.0 µM 93%
inactive: [1]; at 1.2 µM 3% | [1]; at 3.7 µM 19% | [2]; at 1.2 µM -7% | [2]; at 3.7 µM 18% | [3]; at 1.2 µM -5% | [3]; at 3.7 µM 0% | [3]; at 11.0 µM 29% | [3]; at 33.0 µM 58% | [4]; at 1.2 µM 5% | [4]; at 3.7 µM 19% | [5]; at 1.2 µM 2% | [5]; at 3.7 µM 28% | [5]; [17] 39% | [6]; at 1.2 µM 1% | [6]; at 3.7 µM 0% | [6]; [17] 26% | [7]; at 1.2 µM 36% | [7]; at 3.7 µM 50% | [8]; [17] 60% | [9]; at 1.2 µM 1% | [9]; at 3.7 µM 22% | [10]; [17] 14% | [11]; at 1.2 µM 9% | [11]; at 3.7 µM 24% | [11]; [17] 26% | [12]; at 1.2 µM 32% | [12]; at 3.7 µM 64% | [13]; at 1.2 µM -9% | [13]; at 3.7 µM 40% | [14]; at 1.2 µM 5% | [14]; at 3.7 µM 26% | [15]; [17] 25% | [16]; at 1.2 µM -9% | [16]; at 3.7 µM 19%
